Assay outcomes (PubChem BioAssay)
Many of the other results were omitted from the sample, so hits are more common in it than they were.
Methyltransferases: Primary Screen for Target Class Profiling of Small Molecule Inhibitors of Methyltransferases. purified enzyme, MTase-Glo SAH luminescence; hits give low values. calls only at 40 µM. hit rate 3.9% among 25,000; call rule not given here
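Each enzyme was assayed with SAM and its substrate. SAH formation detected by MTase-Glo luminescence; single-point 40 uM screen[…].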
MTase-Glo counter: inhibits MTase-Glo coupling enzymes without methyltransferase; shares compounds with Methyltransferases; MTase-Glo coupled enzymes, SAH conversion luminescence, no MTase; Potency, µM (top dose mostly 57.3 µM), hits mostly inhibitors; hit rate 6% among 180; AID 1745851; active means well fitted inhibition curve with a large enough effect; inconclusive means small, poorly fitted or top-dose-only effect
Hits are given with their value; 0 = inactive; ? = inconclusive; + = active, no number.

SMILES	Methyltransferases	others
Cn1c(=O)c2ccnn2c2ccc(C(=O)NCC3CCN(Cc4ccccc4F)CC3)cc21	+	MTase-Glo counter=0
CC1=C[C@@H](CN(CC2CC2)CC2CC2)[C@H](C(C)C)C[C@H]1Cc1nc2ccncc2[nH]1	+	MTase-Glo counter=35µM
O=C(Cc1ccsc1)Nc1ccc2c(N3CCCC3)ncnc2c1	+	MTase-Glo counter=0
COc1cccc(NC(=O)N2CCn3cccc3C2C)c1 (stereo unspecified)	0
O=C(Nc1ccccc1)c1cnc2c(c1)N(C(=O)Cc1ccc(O)cc1)CCC2	+	MTase-Glo counter=0
Cc1c(Cl)cccc1NC(=O)N1CCn2c(C)ccc2C1C(C)C (stereo unspecified)	0
Cc1ccc(N2C(=O)c3cc(C(C)(C)C)nn3CC2(C)C(=O)NC2CCCCC2)cc1 (stereo unspecified)	0
CCOc1c(CN(C)C(=O)Cn2cccc(OC)c2=O)cccc1OC	+	MTase-Glo counter=0
O=C(CCc1nnc2n(Cc3ccc(F)cc3)c(=O)c3ccccc3n12)N1CCN(C2CCCCC2)CC1	0
Cc1ccc(Cn2c(=O)c3ccc(C(=O)NC4CCCC4)cc3n3c(=O)n(CC(=O)NC(C)C)nc23)cc1	0
O=C(Nc1ccc2c(N3CCCC3)ncnc2c1)c1cc(F)ccc1Cl	+	MTase-Glo counter=0
COc1cccc(CN2CC(=O)N(Cc3ccc(Cl)cc3)c3ccccc3S2(=O)=O)c1	0
COc1ncccc1-c1nccn2c(C3CN(Cc4ccccc4O)C3)ncc12	+	MTase-Glo counter=0
COc1ccc(OC)c2c1cc1n2CC(C)(C(=O)NC2CCCCC2C)N(Cc2ccco2)C1=O (stereo unspecified)	0
CC1(C(=O)NCc2ccccc2)Cn2c(cc3ccccc32)C(=O)N1C1CCCCC1 (stereo unspecified)	0
Cc1ccc2n1CCN(C(=O)Nc1cccc(Cl)c1)C2C(C)C (stereo unspecified)	0
Cc1cc(Nc2nc(-c3ccccc3)nc3ccccc23)n[nH]1	0
O=C(/C=C/c1ccc(O)cc1)OC[C@H]1O[C@H](O[C@@]2(CO)O[C@@H](CO)[C@H](O)[C@H]2O)[C@H](O)[C@@H](O)[C@@H]1O	0
CC(C)Cn1c(=O)c2ccc(C(=O)NC3CCCC3)cc2n2c(=O)n(Cc3ccccc3Cl)nc12	0
CCCn1c(=O)c2sccc2n2c(CCC(=O)NCc3ccncc3)nnc12	0
C=C1C(=O)O[C@@H]2C/C(C)=C\C(=O)/C=C(\C)[C@@H](OC(=O)/C(C)=C\C)[C@H](O)[C@@H]12	0
COc1ccc(CCN2C(=O)c3cc4ccccc4n3CC2(C)C(=O)NC2CCCC2)cc1OC (stereo unspecified)	0
COc1ccccc1CNC(=O)C1(C)Cn2c(cc3ccccc32)C(=O)N1Cc1ccco1 (stereo unspecified)	0
CC1c2cccn2CCN1C(=O)Nc1cccc(Cl)c1 (stereo unspecified)	0
CN1C(=O)c2cc(NC(=O)c3ccccc3Cl)ccc2N2CCN=C12	0
SMILES	Methyltransferases	others
CCn1cnnc1CC1CCN(S(=O)(=O)c2ccc(OC)cc2)CC1	0
CCOc1ccc(C(=O)Cn2nc3n(CCCOC(C)C)c(=O)c4ccccc4n3c2=O)cc1	0
CN1CCN(C)c2cnc(-c3cnn(Cc4ccccc4)c3)cc2C1	+	MTase-Glo counter=0
CN(C)c1ccc(CN2C(=O)c3cc(-c4ccccc4)nn3CC2(C)C(=O)NCc2ccccc2)cc1 (stereo unspecified)	0
CC1(C(=O)NC2CCCCCCC2)Cn2c(ccc2-c2ccco2)C(=O)N1Cc1ccccc1F (stereo unspecified)	0
CC(C)OCCCNc1nc2c(-c3ccc(Cl)cc3)nnn2c2ccccc12	0
O=C(/C=C/c1ccccc1)OCC1=CC[C@@H]2C(C(=O)O)=CO[C@@H](O[C@@H]3O[C@H](CO)[C@@H](O)[C@H](O)[C@H]3O)[C@H]12	0
CCN1CCC[C@H]1CNC(=O)c1c(O)c(Cl)cc(Cl)c1OC	0
O=C(NCCN1CCN(c2cccc3ccc(O)cc23)CC1)c1ccc(F)cc1	0
CCCN1C(=O)c2c(C(=O)NCc3ccccc3F)ncn2CC1(C)C(=O)NCCC(C)C (stereo unspecified)	0
CC1CCCC2OC2C(=O)c2c(O)cc(O)cc2CC(=O)O1 (stereo unspecified)	0
CN(C)c1nc2c(c(N3C[C@@H](CN4CCCC4)[C@@H](CO)C3)n1)CCCC2	+	MTase-Glo counter=13.6µM
O=S(=O)(Nc1ccccc1Cl)c1ccc2[nH]c3c(c2c1)CCCC3	0
CCOCCCN1C(=O)c2cc3c(OC)ccc(OC)c3n2CC1(C)C(=O)NC1CCCCC1 (stereo unspecified)	0
O=C(/C=C/c1ccc(O)c(O)c1)OCc1ccccc1O[C@@H]1O[C@H](CO)[C@@H](O)[C@H](O)[C@H]1O	0
O=C(CCc1nnc2n(CCc3ccccc3)c(=O)c3ccccc3n12)NCc1ccc(F)cc1	0
COc1ccc(-c2cnc3[nH]cc(CC(=O)Nc4ccc(C(F)(F)F)cc4)c3c2)cc1	0
COc1ccc(CC(=O)Nc2ccc3ncnc(N4CCCC4)c3c2)c(Cl)c1	+	MTase-Glo counter=?
C=C1C(=O)O[C@@H]2C[C@H](C)[C@@]3(O)C=C(C(C)=O)[C@]4(CC3C[C@H]12)C(=O)O[C@H]1C[C@@H](C)C(CCC(C)=O)=CC[C@H]14 (stereo partly specified)	0
COC(=O)C1=CO[C@@H](O[C@@H]2O[C@H](CO)[C@@H](O)[C@H](O)[C@H]2O)[C@@H]2[C@@H](CO)[C@@H](O)C(O)[C@H]12 (stereo partly specified)	0
CC(C)C1c2cccn2CCN1C(=O)Nc1ccccc1C(F)(F)F (stereo unspecified)	0
CN(C(=O)Cn1nc2n(C)c(=O)c3ccc(C(=O)NC4CCCC4)cc3n2c1=O)c1ccc(F)cc1	0
COc1ccc(CN2C(=O)c3cc(-c4ccccc4)nn3CC2(C)C(=O)NCc2ccccc2OC)cc1 (stereo unspecified)	0
O=C(Nc1ccc2ncnc(N3CCCCC3)c2c1)c1cc(F)ccc1F	+	MTase-Glo counter=5.41µM
Cc1cc2c(cc3n2CC(C)(C(=O)NC2CCCCCC2)N(Cc2ccco2)C3=O)o1 (stereo unspecified)	0
SMILES	Methyltransferases	others
CC(C)n1nc(CNC(=O)Cc2ccc(F)cc2)c2ccccc21	0
CCCn1c(=O)c2ccc(C(=O)NC(C)C)cc2n2c(=O)n(CC(=O)Nc3cccc(CC)c3)nc12	0
O=C(CSc1nnc2n(Cc3ccc(F)cc3)c(=O)c3ccccc3n12)Nc1ccc(F)cc1	0
COc1cccc(CN2C(=O)c3cc4oc(C)cc4n3CC2(C)C(=O)NC2CCCCC2)c1OC (stereo unspecified)	0
CCOC(=O)c1cc2n(n1)CC(C)(C(=O)NCc1ccccc1)N(Cc1ccccc1Cl)C2=O (stereo unspecified)	0
COc1ccc(N(C)c2nc(C)nc3ccccc23)cc1	0
CCC(C)N1C(=O)c2cc3occc3n2CC1(C)C(=O)NC1CCCCCC1 (stereo unspecified)	0
CCCN1C(=O)c2cc(C(=O)NCc3cccc(OC)c3OC)nn2CC1(C)C(=O)NC1CCCC1 (stereo unspecified)	0
COC(=O)c1nc(NC(=O)Cn2nc3c(cc2=O)CCCC3)sc1C(C)C	+	MTase-Glo counter=0
Oc1ccc(NCCN2CCCC2)cc1	+	MTase-Glo counter=0
O=C(CCc1nnc2n(Cc3ccc(F)cc3)c(=O)c3ccccc3n12)Nc1ccc(F)c(F)c1	0
CC(C)Cn1c(=O)c2ccccc2n2c(CCC(=O)NCCc3c[nH]c4ccccc34)nnc12	0
CC1(C)CC[C@]2(C(=O)O[C@@H]3O[C@H](CO)[C@@H](O)[C@H](O)[C@H]3O)CC[C@]3(C)C(=CCC4[C@@]5(C)C[C@H](O)[C@H](O[C@@H]6OC[C@@H](O)[C@H](O)[C@H]6O)[C@@](C)(CO)C5CC[C@]43C)C2C1 (stereo partly specified)	0
CC1(C(=O)NC2CCCC2)Cn2c(nc3ccccc32)C(=O)N1Cc1ccco1 (stereo unspecified)	0
COc1ncccc1-c1cc2c(ccn2CC2CCN([S+](C)(=O)[O-])CC2)c(N2CCOCC2)n1	+	MTase-Glo counter=0
